Source: PubChem BioAssay (EPA / NIEHS)
Calls of active or inactive are those of the source. The calls were made as follows: active = hit-call score of the fitted dose curve at least 0.9, where 1 is the maximum; inactive = score below 0.9.

Assay: ATG_AP_2_CIS: Attagene CIS-FACTORIAL HepG2 Assay for human Activator Protein 2 (AP-2) (AID 2282932)
Details: HepG2 AP-2 cis-reporter, Attagene transcription factor profiling; actives raise or lower the signal
Procedure: ATG_CIS is a cell-based, multiplexed-readout assay that uses HepG2, a human liver cell line, with measurements taken at 24 hours after chemical dosing in a 24-well plate.ATG_AP_2_CIS is one of 52 assay component(s) measured or calculated from the ATG_CIS assay. It is designed to make measurements of mRNA induction, a form of inducible reporter, as detected with fluorescence intensity signals by Reverse transcription polymerase chain reaction (RT-PCR) and Capillary electrophoresis technology.Data from the assay component ATG_AP_2_CIS was analyzed into 1 assay endpoint. This assay endpoint, ATG_AP_2_CIS, was analyzed with bidirectional fitting relative to DMSO as the negative control and baseline of activity. Using a type of inducible reporter, measures of mRNA for gain or loss-of-signal activity can be used to understand the reporter gene at the transcription factor-level as they relate to the gene TFAP2A and TFAP2B and TFAP2D. Furthermore, this assay endpoint can be referred to as a primary readout, because this assay has produced multiple assay endpoints where this one serves a reporter gene function. To generalize the intended target to other relatable targets, this assay endpoint is annotated to the dna binding intended target family, where the subfamily is basic helix-turn-helix leucine zipper.
Human liver HepG2 cells are transiently transfected with multiple reporter transcription units (MRTUs) in 6-well plates using FuGene 6 reagent (Roche; 3 ml FuGene/1 mg DNA). The MRTU constructs are regulated by a cis-regulating element (promoter). […] A major difference between the CIS and TRANS system is that in CIS activities of endogenous TFs are measured, whereas the TRANS assay evaluates changes in activities of exogenous, chimeric NR-Gal4 proteins. […] At the end of 24 hour incubation, total RNA was isolated using TriZol reagent (Invitrogen). The isolated RNA is then reverse-transcribed using oligo(dT) primer and Mo-MLV reverse transcriptase (Invitrogen) with DNAse I (Ambion) treatment for 30 min. The one-tenth of the produced cDNA was amplified by PCR using Taq DNA polymerase (Invitrogen) and two reporter sequence-specific primers. The PCR products were fluorescently labeled by primer extension with 6-arboxyfluorescein (6-FAM) 5'-labeled reporter sequence-specific primer (2 min at 95 C, 20 s at 68 C and 10 min at 72 C) and these products were digested with 5U of HpaI (New England Biolabs) for 2h at 37 C. The fragments were purified using Qiaquick PCR columns (Qiagen), analyzed on an ABI 3130xL genetic analyzer (Applied Biosystems) with peak positions identified by using a set of X-rhodamine (ROX)-labeled MapMarker1000 molecular weight standards (BioVentures). The raw capillary electrophoresis data was processed using Attagraph software (Attagene).

| Compound | outcome | AC50 |
| --- | --- | --- |
| C[Si](O[Si](C)(C)C)O[Si](C)(C)C | inactive | – |
| CCCCOCCOCCSC#N | inactive | – |
| CC(c1cc2ccccc2s1)N(O)C(N)=O (stereo not given) | inactive | – |
| NC(N)=NC(=O)c1nc(Cl)c(N)nc1N | inactive | – |
| O=c1[nH]c(=O)n([C@H]2CCCO2)cc1F | inactive | – |
| OCC(CO)(CO)COCC(CO)(CO)CO | inactive | – |
| COc1cc2ncnc(Nc3cccc(Cl)c3)c2cc1OC | – | 5.09 µM (active) |
| CSc1nc(NC2CC2)nc(NC(C)(C)C)n1 | inactive | – |
| CCCCCCCCCCC(CO)CCCCCCCC (stereo not given) | inactive | – |
| C=C(C)[C@@H]1CC[C@@H](C)C[C@@H]1O | inactive | – |
| CC(=O)O[C@H](CC(=O)[O-])C[N+](C)(C)C | inactive | – |
| C=C(C)C(=O)OCCOC(=O)CC(C)=O | inactive | – |
| O=C(O)C[C@H](O)C[C@H](O)/C=C/c1c(C2CC2)nc2ccccc2c1-c1ccc(F)cc1 | inactive | – |
| COc1cc(C(C)(C)C)c(O)c(C(C)(C)C)c1 | inactive | – |
| ClCCCl | inactive | – |
| BrC1CCC(Br)C(Br)CCC(Br)C(Br)CCC1Br (stereo not given) | inactive | – |
| C=C(C)[C@@H]1CCC2=CC(=O)C[C@@H](C)[C@]2(C)C1 | inactive | – |
| Cc1ccc2n[nH]nc2c1 | inactive | – |
| Nc1cc(N)cc(C(=O)O)c1 | inactive | – |
| O=Cc1ccc(F)cc1 | inactive | – |

| Compound | outcome | AC50 |
| --- | --- | --- |
| C[C@H]1C[C@H]2[C@@H]3CCC4=CC(=O)C=C[C@]4(C)[C@@]3(F)[C@@H](O)C[C@]2(C)[C@@]1(O)C(=O)COP(=O)(O)O | inactive | – |
| CCCC(=O)C(C)=O | inactive | – |
| CC1CCC2CC1C2(C)C (stereo not given) | inactive | – |
| S=C(S)NCCNC(=S)S | inactive | – |
| CC1=CCC(O)(C(C)C)CC1 (stereo not given) | inactive | – |
| C=C(C)C1CCC(C)CC1O (stereo not given) | inactive | – |
| N#Cc1ccccc1 | inactive | – |
| O=C(Cl)c1cccc(C(=O)Cl)c1 | inactive | – |
| CC[Si](OC(C)=O)(OC(C)=O)OC(C)=O | inactive | – |
| CCC/C=C/C=O | inactive | – |
| CCCCCC(CO)CCC (stereo not given) | inactive | – |
| O=C(O)CCCCCCCCCCC(=O)O | inactive | – |
| CC1COc2ccccc2N1C(=O)C(Cl)Cl (stereo not given) | inactive | – |
| CNCCCC12CCC(c3ccccc31)c1ccccc12 | inactive | – |
| C=CCOc1nc(OCC=C)nc(OCC=C)n1 | inactive | – |
| CCCOCC(C)O (stereo not given) | inactive | – |
| O=Nc1ccc(Nc2ccccc2)cc1 | inactive | – |
| CC1CCC(C(C)CS)CC1S (stereo not given) | inactive | – |
| CCCCC[Si](OCC)(OCC)OCC | inactive | – |
| Cc1c(N(C)C)c(=O)n(-c2ccccc2)n1C | inactive | – |
